ELG1 DNA repair: ELG1-dependent DNA repair inhibition; HEK293T ELG1-luciferase reporter, luminescence, 16 h; DNA damage induced by 5-fluorouridine; Potency, µM (top dose mostly 46.1 µM), most hits filed as inhibitors; 2.3% of 330,000 active; also: nearly all actives have a fitted effect of over 55% in size
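Quantitative HTS, concentration-response format. 2,000 cells/well co-treated with 5-fluorouridine and compound, 16 hr in 5% CO2 at 37 °C; ONE-Glo luminescence read after 30 min.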
Gal4-VP16 FLuc: counter-screen for ROR gamma inhibitors: Gal4-VP16 reporter | Drosophila S2 Gal4-VP16 UAS-luciferase, luminescence, 20 h | AID 2546 | Potency, µM (doses to about 53.6 µM), hits mostly inhibitors | 3.5% of 310,000 active;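 also: Gal4-VP16 expression switched on by copper sulfate through the metallothionein promoter; nearly all actives have a fitted effect of over 50% in size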
RORg inh: ROR gamma (mouse) transcription inhibition; 5.4% of 310,000 active; Potency, µM (doses to about 53.6 µM), hits mostly inhibitors; Drosophila S2 Gal4-RORgamma UAS-luciferase reporter, 20 h; P51450; also: nearly all actives have a fitted effect of over 60% in size
Target sequence (P51450 whole entry, looked up, the tested form may be a part): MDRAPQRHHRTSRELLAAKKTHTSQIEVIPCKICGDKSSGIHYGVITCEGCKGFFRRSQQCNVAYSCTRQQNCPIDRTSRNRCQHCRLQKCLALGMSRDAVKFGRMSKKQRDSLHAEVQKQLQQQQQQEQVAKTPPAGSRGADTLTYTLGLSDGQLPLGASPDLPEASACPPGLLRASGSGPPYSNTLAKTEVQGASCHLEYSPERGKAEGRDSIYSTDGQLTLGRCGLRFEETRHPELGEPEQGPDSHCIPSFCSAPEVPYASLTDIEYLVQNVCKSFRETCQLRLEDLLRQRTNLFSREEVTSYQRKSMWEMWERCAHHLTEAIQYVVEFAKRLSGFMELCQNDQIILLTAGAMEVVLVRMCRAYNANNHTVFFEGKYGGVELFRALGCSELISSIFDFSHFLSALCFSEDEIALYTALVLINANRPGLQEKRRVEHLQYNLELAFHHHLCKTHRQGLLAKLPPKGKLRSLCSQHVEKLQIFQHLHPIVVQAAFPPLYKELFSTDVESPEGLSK
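A Gal4/UAS one-hybrid system in insect cells: metallothionein-promoter Gal4–ROR gamma fusion plus Photinus luciferase reporter. Copper sulfate 700 uM final, 20 hr ambient incubation, luminescent detection after 10 min with reagent.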
DT40 TDP1 no CPT: qHTS for Inhibitors of human tyrosyl-DNA phosphodiesterase 1 (TDP1): qHTS in cells in absence of CPT | 15% of 420,000 active | DT40 Tdp1-/- hTDP1 cells, no CPT, ATP luminescence, 48 h | Potency, µM (titrated, usually from 46.2 µM), hits mostly inhibitors; also: nearly all actives have a fitted effect of over 55% in size
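Camptothecin absent (DMSO only). Human TDP1-complemented DT40 knockout cells, 400 cells/well, 37 °C for minimum 48 hr; ATP measured via CellTiter-Glo, 30 min dark incubation, luminescence.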
IL1B secr inh: inhibitors of inflammasome signaling (IL-1 beta secretion); 4.7% of 360,000 active; THP-1 LPS/ATP IL-1B secretion, AlphaLISA, 16 h; stronger effect = lower value; AID 743279; activity change, % at 57.5 µM; in the data active = activity change below about -50%; inconclusive = mostly about -30% to -49%
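Secreted IL-1B measured by AlphaLISA bead assay after 16 h compound exposure of THP-1 cells; compounds (final up to 57.5 uM) added 1 h before LPS (250 ng/mL) and ATP (1.25 mM) stimulation; lower signal means less secretion.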
TDP1 cell CPT: growth inhibition of DT40 Tdp1-/-;hTDP1 cells with camptothecin (screen for TDP1 inhibitors); chicken DT40 Tdp1-/-;hTDP1 cells + 20 nM CPT, ATP luminescence, 48 h; Potency, µM (top dose mostly 46.2 µM), most hits filed as inhibitors; 12% of 420,000 active; AID 686979; also: nearly all actives have a fitted effect of over 55% in size
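Chicken DT40 Tdp1-/- cells stably complemented with human TDP1 were seeded at 400 cells/well in medium containing 20 nM camptothecin, exposed to pin-transferred compounds, and grown at 37 °C for at least 48 hr. Viability was read as ATP luminescence.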
A number is an active result; ! = not confirmed by another sample; [ ] = remark or other dose. An excerpt weighted towards active compounds, which were near 21% of everything screened. Unless noted, calls follow the shape of the dose curve; as a rule, active = well fitted curve in the direction sought with a large enough effect; inconclusive = small, poorly fitted or top-dose-only effect, or another doubt; inactive = no such curve, though single readings can be large; an effect the other way counts as inactive or inconclusive.

What do the screens show for `CCCCCC1CC(CC(=O)NC(=S)Nc2ccc([N+](=O)[O-])cc2)C(=O)O1` (stereo unspecified)?
ELG1 DNA repair: inconclusive; Gal4-VP16 FLuc: inconclusive; RORg inh: 70.8µM; DT40 TDP1 no CPT: inactive; IL1B secr inh: inactive; TDP1 cell CPT: inactive

Results for COC(=O)C1=C(c2ccccc2OCc2ccccc2)C[C@@H]2CC[C@H]1N2C(=O)NCc1ccc(Cl)cc1 ?
ELG1 DNA repair: inconclusive; DT40 TDP1 no CPT: inconclusive; IL1B secr inh: inactive; TDP1 cell CPT: inconclusive

Results for O=C(O)c1cc(O)c(O)c(O)c1 ?
Gal4-VP16 FLuc: inconclusive; RORg inh: 10µM!; DT40 TDP1 no CPT: 0.92µM; TDP1 cell CPT: 0.581µM

Results for CCOC(=O)[C@]12Cc3cc(OC)ccc3[C@H]1N(Cc1ccccc1)C(=O)c1ccccc12 ?
DT40 TDP1 no CPT: 11.2µM; IL1B secr inh: inactive; TDP1 cell CPT: inconclusive

What do the screens show for `C=CCn1c(O)c(/C=N/NC(=O)CCCC)c(=O)[nH]c1=S`?
ELG1 DNA repair: inactive; Gal4-VP16 FLuc: inactive; RORg inh: inactive; DT40 TDP1 no CPT: inactive; IL1B secr inh: inactive; TDP1 cell CPT: inactive

What do the screens show for `COc1ccc(CNc2oc(-c3cccc4ccccc34)nc2P(=O)(OC)OC)cc1`?
ELG1 DNA repair: inconclusive; Gal4-VP16 FLuc: inactive; RORg inh: inactive; DT40 TDP1 no CPT: inconclusive; IL1B secr inh: inactive; TDP1 cell CPT: inconclusive

What do the screens show for `COc1ccc(C(=O)O)cc1OC`?
Gal4-VP16 FLuc: inactive; RORg inh: inactive; DT40 TDP1 no CPT: inactive; IL1B secr inh: inactive; TDP1 cell CPT: inactive

What do the screens show for `CCOC(=O)[C@]12Cc3cc(OC)ccc3[C@H]1N(C1CCCCC1)C(=O)c1cc(OC)ccc12`?
DT40 TDP1 no CPT: 4.61µM; IL1B secr inh: -114.0; TDP1 cell CPT: 2.59µM

How did O=C(c1cccn2c(=O)c3cc(Br)ccc3nc12)N1CCC2(CC1)OCCO2 do in these assays?
ELG1 DNA repair: inconclusive; Gal4-VP16 FLuc: inactive; RORg inh: inactive; DT40 TDP1 no CPT: inactive; IL1B secr inh: inactive; TDP1 cell CPT: inactive

How did CC1Cc2ccccc2CN1 (stereo unspecified) do in these assays?
DT40 TDP1 no CPT: inactive; TDP1 cell CPT: inactive

Results for COc1ccc(C=C2C(=O)NC(=S)NC2=O)cc1OC ?
DT40 TDP1 no CPT: inactive; IL1B secr inh: inactive; TDP1 cell CPT: inactive

Results for O=[N+]([O-])c1ccc(NC2CCCC2)c2ccncc12 ?
ELG1 DNA repair: inconclusive; Gal4-VP16 FLuc: inactive; RORg inh: inconclusive; DT40 TDP1 no CPT: inconclusive; IL1B secr inh: inactive; TDP1 cell CPT: inconclusive

What do the screens show for `COC(=O)C1=C(c2ccc(F)cc2OCc2ccccc2)C[C@@H]2CC[C@H]1N2C(=O)NCc1ccccc1Cl`?
ELG1 DNA repair: inactive; DT40 TDP1 no CPT: inconclusive; IL1B secr inh: inactive; TDP1 cell CPT: inconclusive

What do the screens show for `Cc1cccc2c1=NC(=O)/C(=C/c1c(O)[nH]c(=O)[nH]c1=O)C=2`?
ELG1 DNA repair: inactive; Gal4-VP16 FLuc: inactive; RORg inh: inactive; DT40 TDP1 no CPT: inactive; IL1B secr inh: inactive; TDP1 cell CPT: inconclusive

What do the screens show for `CCCCC/C=C\C/C=C\C/C=C\C/C=C\CCCC(=O)NCCCl`?
Gal4-VP16 FLuc: inactive; RORg inh: inactive

What do the screens show for `C=C(C)Cn1c(-c2cccs2)n[nH]c1=S`?
ELG1 DNA repair: inactive; Gal4-VP16 FLuc: 14.1µM; RORg inh: 12.6µM; DT40 TDP1 no CPT: inactive; IL1B secr inh: inactive; TDP1 cell CPT: inactive

Results for Cn1c(=O)oc2cc(S(=O)(=O)N3CCC(C(=O)N4CCN(c5ccc(F)cc5)CC4)CC3)ccc21 ?
ELG1 DNA repair: inconclusive; Gal4-VP16 FLuc: inactive; RORg inh: inactive; DT40 TDP1 no CPT: 9.2µM; IL1B secr inh: inactive; TDP1 cell CPT: 25.9µM
